According to publication PMC4336329 (PLoS ONE, 2015):
The campaign covered roughly 310,000 compounds. About 14,000 (4.5%) showed an effect of 50% or more. Effects have a minus sign here. The sample holds strong results, similar compounds and a random draw of the others, so the mix is not that of the screen.

molecular target: human ether-à-go-go-related gene (hERG) potassium channel (human, UniProt Q12809); test: primary screen, population patch clamp on CHO cells stably expressing hERG; higher = less effect of the substance
Sequence (Q12809 whole entry, looked up): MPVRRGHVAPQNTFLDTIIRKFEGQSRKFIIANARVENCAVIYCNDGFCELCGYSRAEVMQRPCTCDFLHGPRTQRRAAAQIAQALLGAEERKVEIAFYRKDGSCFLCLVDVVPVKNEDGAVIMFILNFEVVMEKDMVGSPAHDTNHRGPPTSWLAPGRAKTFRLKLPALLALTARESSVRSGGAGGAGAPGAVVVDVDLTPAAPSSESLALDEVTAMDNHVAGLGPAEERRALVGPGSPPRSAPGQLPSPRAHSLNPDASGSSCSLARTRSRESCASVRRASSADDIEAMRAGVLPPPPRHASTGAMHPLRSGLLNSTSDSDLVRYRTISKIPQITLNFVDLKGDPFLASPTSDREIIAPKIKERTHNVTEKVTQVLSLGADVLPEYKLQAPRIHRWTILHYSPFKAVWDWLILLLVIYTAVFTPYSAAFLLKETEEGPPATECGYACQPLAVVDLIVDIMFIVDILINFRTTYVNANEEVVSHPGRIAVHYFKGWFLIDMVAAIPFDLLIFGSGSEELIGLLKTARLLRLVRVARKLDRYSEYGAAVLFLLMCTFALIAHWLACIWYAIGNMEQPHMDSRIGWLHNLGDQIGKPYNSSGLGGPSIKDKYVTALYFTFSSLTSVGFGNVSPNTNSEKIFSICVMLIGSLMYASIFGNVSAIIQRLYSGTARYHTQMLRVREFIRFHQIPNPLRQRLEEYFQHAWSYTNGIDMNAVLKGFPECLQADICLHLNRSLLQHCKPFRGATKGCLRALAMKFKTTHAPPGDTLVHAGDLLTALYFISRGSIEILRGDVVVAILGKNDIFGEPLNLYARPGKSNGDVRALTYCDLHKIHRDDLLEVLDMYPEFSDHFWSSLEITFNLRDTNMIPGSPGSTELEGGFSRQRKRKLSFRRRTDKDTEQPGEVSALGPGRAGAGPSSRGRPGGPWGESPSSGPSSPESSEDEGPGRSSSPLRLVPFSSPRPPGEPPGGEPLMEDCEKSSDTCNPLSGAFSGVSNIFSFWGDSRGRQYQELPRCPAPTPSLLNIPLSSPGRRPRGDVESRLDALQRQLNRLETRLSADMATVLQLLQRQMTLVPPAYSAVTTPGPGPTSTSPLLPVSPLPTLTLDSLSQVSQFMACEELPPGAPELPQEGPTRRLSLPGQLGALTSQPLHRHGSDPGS
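Note: peak tail current of the secondary pulse compared with the same well before compound.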

SMILES | hERG current change (%, negative = inhibition) at 10uM [%]
Cc1ccc(S(=O)(=O)Nc2ccc3nc(-c4cccn4C)[nH]c3c2)cc1 | -79.3
CC(CCc1ccccc1)NC(C)C(O)c1ccc(O)cc1.Cl (centres unmarked) | -65.3
CN(C)S(=O)(=O)N1CCN(c2ccc([N+](=O)[O-])cc2)CC1 | -76.7
COc1ccc(C)cc1C(=O)CCC(=O)NCCc1ccc(S(N)(=O)=O)cc1 | 19.6
COc1cccc2cc(C(C)N(CCCN3CCOCC3)C(=S)Nc3ccccc3C)oc12 (centres unmarked) | -7.78
CC(C)(C)C(=O)N1CCN(c2ccc([N+](=O)[O-])cc2Cl)CC1 | -33.2
CCCCN(C)C(=O)c1oc2ccc(S(=O)(=O)N3CCCCCC3)cc2c1C | -15.9
CCN(CC)C(=O)CSc1nc2ccsc2c(=O)n1CCCC(=O)NCCc1ccc(S(N)(=O)=O)cc1 | 24.7
CCOC(=O)Cn1c(S(=O)(=O)Cc2ccc(F)cc2)nc(-c2ccccc2)c1-c1ccccc1 | -7.15
CC(C)n1cnc2c(NCc3ccccc3)nc(NCc3ccccc3)nc21 | 0.281
O=C(COC(=O)/C=C/c1ccc(Cl)cc1)NC1CCCCCC1 | -1.22
CCOC(=O)Cc1csc(NC(=O)CC)n1 | 3.71
Cc1cc2oc(=O)cc(CN3CCCCC3C)c2cc1C(C)C (centres unmarked) | -22
O=C(C1CC1)N1CCc2cc(S(=O)(=O)NCC3COc4ccccc4O3)ccc21 (centres unmarked) | 6.27
O=C(NCc1cccs1)c1cccn2c(=O)c3sccc3nc12 | -7.79
CCOc1ccccc1NC(=O)c1nnn(CC(=O)Nc2cc(C)cc(C)c2)c1N | 15.7
COc1ccc(C(=O)OCCN2CCN(C3=NS(=O)(=O)c4ccccc43)CC2)cc1OC | -32.9
Cc1ccc(CNC(=O)CN(c2cccc([N+](=O)[O-])c2)S(C)(=O)=O)cc1 | 0.796
CCCN(CCC)Cc1cc(=O)oc2cc3c(cc12)CCC3 | -9.37

SMILES | hERG current change (%, negative = inhibition) at 10uM [%]
CCOc1ccccc1C1CC(=O)NC2=C1C(=O)CCC2 (centres unmarked) | 13.6
COc1cc(Cl)c(C)cc1NC(=O)CSc1nnc(-c2ccccn2)n1Cc1ccco1 | -29.5
CCOc1cc(/C=C2/C(=N)N3N=C(C)SC3=NC2=O)ccc1OS(=O)(=O)c1ccc(C)cc1 | 0.16
CCCc1cc(=O)oc2cc(C)cc(OC(C)C(=O)NCc3cccnc3)c12 (centres unmarked) | -47.3
O=[N+]([O-])c1ccc(/C=N/Nc2cc(Cl)nc(-c3ccccc3)n2)cc1 | 2.34
c1ccc(CN2CCN(c3ncnc4c3[nH]c3ccccc34)CC2)cc1 | -62.5
CCOc1ccccc1N1CC(C(=O)Nc2ccc(S(=O)(=O)N3CCCCC3)cc2)CC1=O (centres unmarked) | -3.91
CCn1c(N2CCN(Cc3ccc([N+](=O)[O-])cc3)CC2)nc2ccccc21.Cl | -74.7
O=C(c1ccc2c(c1)OCO2)C1CCCN(C(=O)NCc2ccccc2)C1 (centres unmarked) | -14.3
COc1ccc(-c2[nH]ncc2CN2CCCOc3c(cccc3OC)C2)c(OC)c1 | -48
O=C(NC(=S)N1CCN(c2ccc(Cl)cc2[N+](=O)[O-])CC1)c1ccco1 | -68.4
Cc1nnc(NC(=O)CC(CN(C)S(=O)(=O)c2ccccc2)c2ccccc2)s1 (centres unmarked) | -18.7
CC(=O)O.COc1c(O)ccc(C2NC(=O)NC(C)=C2C(=O)Nc2ccccc2C)c1[N+](=O)[O-] (centres unmarked) | 31.9
CCC(=O)N1CCN(c2ccccc2NC(=O)Cc2ccc(Cl)cc2)CC1 | -68.6
Clc1ccc(-c2[nH]ncc2N=Nc2ccccc2)cc1 | 15.3
CC(NC(=O)C1CC1)C(c1cccs1)N1CCN(c2ccccc2)CC1 (centres unmarked) | -0.284
COc1ccc(/C=N/N2CCN(c3ccccc3OC)CC2)cc1OC | -19.7
COCCCn1cnc2c(c1=O)c1nc3ccccc3nc1n2-c1ccccc1 | -56.6
CC(C)CNc1nc(N)c([N+](=O)[O-])c(N2CCCCCC2)n1 | -0.987

SMILES | hERG current change (%, negative = inhibition) at 10uM [%]
CC(=O)c1c(O)cc(=O)oc1-c1ccc(C)cc1 | 16.7
CC(=O)Nc1cccc(C(=O)OCc2csc(CC(=O)Nc3ccccc3C)n2)c1 | -14
COc1ccc(-n2c(C)c3c(OC)cccc(=O)c3c2C)cc1 | -60.2
CCOc1ccc(NC(=O)CN2CCN(Cc3c(F)cccc3F)CC2)cc1 | -75.3
CCCn1c(NCc2ccc(N(C)C)cc2)nc2ccccc21 | -40.2
CN1CCSc2ccc(C(=O)NCc3ccccc3)cc21 | -9.52
Cc1cc(=O)oc2cc(NC(=O)c3ccccc3OC(F)F)ccc12 | 26.9
Cc1ccccc1-c1ncc(CN2CCN(C3CCCC3)C(CCO)C2)cn1 (centres unmarked) | -25.8
CCOC(=O)C1CN(S(C)(=O)=O)c2cc(CC(=O)OC)ccc2O1 (centres unmarked) | 1.78
Cn1c(=O)c(=O)n(C)c2cc(S(=O)(=O)NCCOc3ccccc3Cl)ccc21 | 1.26
CCOc1ccc(OCc2cccc(C(=O)N3CCCCCC3)c2)cc1 | -69.3
CCOC(=O)c1cc(-c2ccccc2)sc1NC(=O)CC | 1.19
COc1ccccc1N1CCN(C2CCCN(C(=O)CCn3cncn3)C2)CC1 (centres unmarked) | 13
O=C(C1CC1)N1CCN(c2ccc([N+](=O)[O-])cc2)CC1 | -61.8
Cc1ccc(-c2csc(NC(=O)CCNC(=O)c3ccco3)n2)cc1 | 5.76
COc1ccc(C(=O)Oc2coc(CSc3nnc(NC(=O)c4cccs4)s3)cc2=O)cc1 | 24.2
COc1ccc(CC(=O)NCC2CCCN(Cc3cccc(SC)c3)C2)cc1 (centres unmarked) | -34.6
CCOC(=O)c1c(-c2ccc(C)o2)csc1N | 20.5
